Measured values taken from PubChem BioAssay (EPA / NIEHS).
Records with an inconclusive call do not appear. Activity calls are given as the source filed them. Rule for the calls: active = hit-call score of the fitted dose curve at least 0.9, where 1 is the maximum; inconclusive = response in the unintended direction; inactive = score below 0.9. Peptide text beside a SMILES is read from it.

The molecules below were run against Peroxisome proliferator-activated receptor gamma (Homo sapiens) (UniProt P37231) (assay: OT_PPARg_PPARgSRC1_0480: Odyssey Thera (OT) 8-hour Protein-Complementation Assay for Peroxisome Proliferator-activated Receptor Gamma / SRC-1 Co-activator (AID 2283387);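 note: nuclear to cytoplasmic split Venus YFP fluorescence ratio reporting PPARg SRC-1 interaction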).
Chain of Peroxisome proliferator-activated receptor gamma (Homo sapiens) (P37231 whole entry, looked up): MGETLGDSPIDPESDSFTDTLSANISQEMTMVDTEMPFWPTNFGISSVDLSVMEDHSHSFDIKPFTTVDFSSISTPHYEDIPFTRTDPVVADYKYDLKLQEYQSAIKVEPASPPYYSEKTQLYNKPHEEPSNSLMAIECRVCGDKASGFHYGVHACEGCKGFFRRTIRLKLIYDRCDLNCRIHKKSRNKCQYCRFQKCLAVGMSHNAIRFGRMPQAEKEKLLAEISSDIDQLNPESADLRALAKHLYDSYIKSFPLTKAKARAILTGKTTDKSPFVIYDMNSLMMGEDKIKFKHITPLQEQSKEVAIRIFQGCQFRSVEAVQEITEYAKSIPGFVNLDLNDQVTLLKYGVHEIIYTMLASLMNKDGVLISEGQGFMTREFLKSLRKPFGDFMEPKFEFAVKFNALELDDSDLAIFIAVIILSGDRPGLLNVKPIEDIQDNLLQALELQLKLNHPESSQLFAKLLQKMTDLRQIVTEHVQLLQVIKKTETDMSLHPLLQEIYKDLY
In short: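 Split-YFP (IFP1/IFP2) PPARg/SRC-1 reporter, HEK293T, 37 °C, 5% CO2; 8 h compound; formaldehyde fix + Draq5; high-content imaging, N/C ratio, ≥350 cells/image, positive direction vs DMSO.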
In the case of `CCCCc1ccc(Cl)cc1`, the outcome is reported as “inactive”.
For `Cc1cc(C)n(CO)n1`, the outcome was “inactive”.
For `CC(C)(C)N`, the outcome was “inactive”.
In the case of `CCCCCCCO`, the outcome is reported as “inactive”.
For `CC12CCC(CC1)C(C)(C)O2`, the outcome was “inactive”.
In the case of `CC1=CCC2CC1C2(C)C` (centres undefined), the outcome is reported as “inactive”.
`O=C(O)C1CCC(C(=O)O)CC1` (centres undefined) was tested, and the outcome was “inactive”.
`CCCCNC(=S)NCCCC` was tested, and the outcome was “inactive”.
For `CCCCNS(=O)(=O)c1ccc(C)cc1`, the outcome was “inactive”.
With `CCCCCC[C@@H](O)C/C=C\CCCCCCCC(=O)OCC(O)CO` (some centres undefined) the outcome was “inactive”.
With `COC(=O)c1ccccc1C` the outcome was “inactive”.
For `Nc1ccc(C(=O)O)cc1`, the outcome was “inactive”.
In the case of `CCCCCCO`, the outcome is reported as “inactive”.
In the case of `CCCCCCCCCCCC(=O)N(C)CC(=O)O`, the outcome is reported as “inactive”.
With `CC(C)(C)C1CCC(=O)CC1` the outcome was “inactive”.
For `CCCCCCOC(=O)CCCCC(=O)OCCCCCC`, the outcome was “inactive”.
With `C=C1C[C@H]2[C@@H]3C=C(C)C4=CC(=O)CC[C@]4(C)[C@H]3CC[C@]2(C)[C@@]1(OC(C)=O)C(C)=O` the outcome was “inactive”.
For `CCc1occc(=O)c1O`, the outcome was “inactive”.
With `CC(C)=CCCC(C)=CC#N` the outcome was “inactive”.
In the case of `CC(C)COC(=O)CC(C(=O)OCC(C)C)S(=O)(=O)O` (centres undefined), the outcome is reported as “inactive”.
For `CCOC(=O)c1ccccc1C`, the outcome was “inactive”.
`C1CNCCN1` was tested, and the outcome was “inactive”.
`O=c1c(O)c(-c2ccc(O)cc2O)oc2cc(O)cc(O)c12` was tested, and the outcome was “inactive”.
`CCCCOCCOC(=O)COc1ccc(Cl)cc1Cl` was tested, and the outcome was “inactive”.
With `CCCCCCCCCCCCCC(=O)OC(C)C` the outcome was “inactive”.
`CC(=O)OC(C)c1ccccc1` (centres undefined) was tested, and the outcome was “inactive”.
For `CCCCCCCCCCCCCCCCCCOS(=O)(=O)O`, the outcome was “inactive”.
`COC(=O)[C@H](Cc1ccccc1)NC(=O)[C@@H](N)CC(=O)O` (H-Asp-Phe-OMe) was tested, and the outcome was “inactive”.
For `O=C(O)/C=C/c1ccccc1`, the outcome was “inactive”.
